# High-throughput results as filed in PubChem BioAssay.
# A selection: hits, their analogues and other compounds. The true share with any hit is near 19%.
# ELG1 DNA repair: qHTS screen for small molecules that inhibit ELG1-dependent DNA repair in human embryonic kidney (HEK293T) cells expressing luciferase-tagged ELG1 | HEK293T ELG1-luciferase reporter, luminescence, 16 h; DNA damage induced by 5-fluorouridine | Potency, µM (doses to about 46.1 µM), for inactives: at the highest dose activity change, negative = inhibition, hits mostly inhibitors | 330,000 compounds, 2.3% hits | AID 504467, 2011; also: potency is read from the fitted curve at half-maximal effect; nearly all actives have a fitted effect of over 55% in size
#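 Reporter activity after DNA damage by 5-fluorouridine is monitored. Compound-treated cells incubate 16 hr at 37 °C, then ONE-Glo is added for 30 min before luminescence reading.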
# TDP1 cell noCPT: qHTS for Inhibitors of human tyrosyl-DNA phosphodiesterase 1 (TDP1): qHTS in cells in absence of CPT | DT40 Tdp1-/- hTDP1 cells, no CPT, ATP luminescence, 48 h | Potency, µM (highest dose often 46.2 µM), for the others: at the top dose activity change, negative = growth inhibition, most hits filed as inhibitors | 420,000 compounds, 15% hits; also: potency is read from the fitted curve at half-maximal effect; nearly all actives have a fitted effect of over 55% in size
#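 Growth kinetics read by CellTiter-Glo luminescence after ≥48 hr at 37 °C. Cells: DT40 Tdp1-/- stably carrying human TDP1, 400 per well, compound exposure in the absence of CPT (DMSO vehicle).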
# IL-1B inflam inh: qHTS for Inhibitors of Inflammasome Signaling: IL-1-beta AlphaLISA Primary Screen; THP-1 LPS/ATP IL-1B secretion, AlphaLISA, 16 h; stronger effect = lower value; activity change, % at 57.5 µM; 360,000 compounds, 4.7% hits; in the data active = activity change below about -50%; inconclusive = mostly about -30% to -49%
#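 Secreted IL-1B measured by AlphaLISA bead assay after 16 h compound exposure of THP-1 cells; compounds (final up to 57.5 uM) added 1 h before LPS (250 ng/mL) and ATP (1.25 mM) stimulation; lower signal means less secretion.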
# HT1080-NT tox: qHTS for induction of synthetic lethality in tumor cells producing 2HG: qHTS for the HT-1080-NT fibrosarcoma cell line; 360,000 compounds, 1.6% hits; Potency, µM (top dose mostly 46.1 µM), for the others: at the highest dose activity, negative = less viability, actives largely listed as cytotoxic; AID 686970, 2013; HT-1080-NT fibrosarcoma viability, CellTiter-Glo ATP luminescence, 48 h;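 also: NT is the 2HG producing partner of a matched IDH1 knockdown line; potency is read from the fitted curve at half-maximal effect; 0% = DMSO-treated cells and -100% = media-only wells without cells; nearly all actives have a fitted effect of over 55% in size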
#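 HT-1080-NT fibrosarcoma cells (2HG-overproducing), 750 cells/well in RPMI with 5% FBS, dosed after 2 h and incubated 48 h at 37C. CellTiter-Glo luminescence normalized to DMSO and no-cell wells; concentration-response curves fitted and classed.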
# HT1080 IDH1KD tx: qHTS for induction of synthetic lethality in tumor cells producing 2HG: qHTS for the HT-1080-IDH1KD cell line; HT-1080 IDH1 knockdown viability, ATP luminescence, 48 h; 360,000 compounds, 2% hits; Potency, µM (series often up to 46.1 µM), without a hit: at the top dose activity, negative = toxicity, most hits filed as cytotoxic;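 also: potency is read from the fitted curve at half-maximal effect; 0% = DMSO wells and -100% = cell-free medium wells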
#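 Using the IDH1-knockdown HT-1080 line run in the same batch and compound series as the NT line, viability after 48 h at 37 °C was determined by CellTiter-Glo luminescence and expressed as % activity.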
# DT40 TDP1 CPT: qHTS for Inhibitors of human tyrosyl-DNA phosphodiesterase 1 (TDP1): qHTS in cells in presence of CPT | chicken DT40 Tdp1-/-;hTDP1 cells + 20 nM CPT, ATP luminescence, 48 h | Potency, µM (series often up to 46.2 µM), without a hit: at the top dose activity change, negative = growth inhibition, hits mostly inhibitors | 420,000 compounds, 12% hits; also: potency is read from the fitted curve at half-maximal effect; nearly all actives have a fitted effect of over 55% in size
#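 Chicken DT40 Tdp1-/- cells stably complemented with human TDP1 were seeded at 400 cells/well in medium containing 20 nM camptothecin, exposed to pin-transferred compounds, and grown at 37 °C for at least 48 hr. Viability was read as ATP luminescence.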
# The depositor's hits bear a star; u = inconclusive; x = not tested or not shown. Unless noted, calls follow the shape of the dose curve; as a rule, active = well fitted curve in the direction sought with a large enough effect; inconclusive = small, poorly fitted or top-dose-only effect, or another doubt; inactive = no such curve, though single readings can be large; an effect the other way counts as inactive or inconclusive. Unless noted, % is scaled to controls: 0 for no effect and ±100 for the full control effect.
SMILES,ELG1 DNA repair,TDP1 cell noCPT,IL-1B inflam inh,HT1080-NT tox,HT1080 IDH1KD tx,DT40 TDP1 CPT
COCCN1C(=O)C(=O)/C(=C(/O)c2ccc(S(=O)(=O)N3CCOCC3)cc2)C1c1cccc(Cl)c1 (centres undefined),-5%,0%,-14,21%,10%,-2%
CCN(C(=O)c1cc2c(s1)-c1c(C)cccc1OC2)c1ccccc1F,x,21µM*,x,x,x,21µM*
O=C(c1ccc(Cl)c([N+](=O)[O-])c1)N1CCN(Cc2ccc3c(c2)OCO3)CC1,u,u,-76*,1%,-5%,-30%
CC1CCc2[nH]c3ccc(C(=O)NCC4CCCO4)cc3c2C1 (centres undefined),u,u,-51*,-11%,-12%,u
COc1ccc(CCNCc2ccccc2N2CCCC2)cc1,u,u,u,u,-29%,18µM*
CN(C(=O)CSc1nc2ccc(NC(=O)CCc3ccccc3)cc2s1)c1ccccc1,x,15µM*,x,x,x,18µM*
COc1ccc(C2CC(=O)c3c([nH]c(C(=O)OC4CCCCCC4)c3C)C2)cc1OC (centres undefined),x,4.6µM*,x,x,x,3.7µM*
Cc1cc(C(=O)Nc2cccc3c2O[C@@H](CN(C)S(C)(=O)=O)[C@H](C)CN([C@@H](C)CO)C3=O)n(C)n1,18%,-5%,11,11%,10%,-5%
Cc1ccc(S(=O)(=O)N2CC3(O)CN(C(=O)OC(C)C)N(C(=O)OC(C)C)CC3(OC(=O)NC3CCCC3)C2)cc1 (centres undefined),x,23µM*,-15,2%,7%,u
O=C(CSC1=NC(=O)C(c2ccccc2)C(=O)N1)Nc1ccccc1[N+](=O)[O-] (centres undefined),3%,-7%,-11,12%,1%,2%
COc1cc(CNCCSc2nnnn2C)ccc1OCc1ccc(F)cc1,x,21µM*,x,x,x,18µM*
Cc1c(Cl)cccc1NC(=O)Nc1ccccc1C(N)=O,0%,6.5µM*,-7,-11%,-1%,4.1µM*
COCCNC(=O)C1(C)CCCN(CC(=O)c2ccc(OC)cc2)C1 (centres undefined),x,11%,2,13%,13%,-12%
CCOC(=O)C1CCN(C(=O)COC(=O)c2ccc([N+](=O)[O-])o2)CC1,0%,-9%,0,6%,-3%,u
COc1ccc(C(=O)NC(=S)N2CCOCC2)cc1Br,18%,1%,-8,5%,2%,-14%
O=C(c1cc(-c2ccco2)on1)N1CCN(C(c2ccccc2)c2ccccc2)CC1,-5%,16µM*,-9,u,u,16µM*
Cc1nnc(-c2cccc(Br)c2)c2cn(-c3ccccc3)nc12,-5%,u,u,-4%,-14%,23µM*
CCC(=O)c1ccc(OCC(=O)Nc2ccc3c(c2)OCCO3)cc1,u,12µM*,-6,-5%,-3%,-19%
C=CCn1c(SCc2ccc(Cl)cc2)nc2c1c(=O)[nH]c(=O)n2C,13%,21µM*,3,-28%,-3%,u
O=C(NC1CCCCC1)c1ccc(Cn2c(SCc3ccccc3F)nc3cccnc32)cc1,x,16µM*,x,x,x,u
CCC(C(=O)Nc1c(C)cccc1C)n1c(-c2cnc(C)cn2)nc2ccccc21 (centres undefined),x,-27%,39,2%,-18%,-10%
